From the supplement of paper PMC11732987, “Enantioselective OTUD7B fragment discovery through chemoproteomics screening and high-throughput optimisation” (Communications Chemistry, 2025)
Unmarked numbers belong to inactive results.

Key:
Assay in all cases: log2 ratio of Biotin-Ahx-Ub-VS probe labelling (fragment/DMSO); higher = less target engagement (more negative = stronger competition), active = hit call of the paper (q ≤ 0.05, log2 ratio ≤ -1)
Conditions in all cases: compound concentration: 200 uM; treatment time: 3 h
[1] = biological target: T1, OTUD6B (UniProt Q8N6M0)
T1 sequence (whole entry): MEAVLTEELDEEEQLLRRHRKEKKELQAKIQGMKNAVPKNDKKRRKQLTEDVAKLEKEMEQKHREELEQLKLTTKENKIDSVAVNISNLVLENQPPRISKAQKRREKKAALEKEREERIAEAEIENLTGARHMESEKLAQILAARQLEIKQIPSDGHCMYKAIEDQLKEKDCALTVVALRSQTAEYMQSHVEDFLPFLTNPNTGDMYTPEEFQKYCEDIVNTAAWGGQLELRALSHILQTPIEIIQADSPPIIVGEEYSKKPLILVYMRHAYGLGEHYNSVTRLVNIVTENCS
Method in brief: (§1)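 Each value is an average log2 ratio of fragment to vehicle, tested by unpaired t-test. The underlying Spectronaut label-free quantities were global-median-normalised, and only proteins with ≥2 unique peptides were included. Triplicate HEK293T lysate samples (495 µg) were exposed to fragment at 200 µM or vehicle for 3 h, then to Biotin-Ahx-Ub-VS at 0.5 µM final for 1 h, before NeutrAvidin enrichment of labelled DUBs, LysC and trypsin digestion, and diaPASEF LC-MS/MS.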

[2] = biological target: T2, OTUD7B (UniProt Q6GQQ9)
T2 sequence (whole entry): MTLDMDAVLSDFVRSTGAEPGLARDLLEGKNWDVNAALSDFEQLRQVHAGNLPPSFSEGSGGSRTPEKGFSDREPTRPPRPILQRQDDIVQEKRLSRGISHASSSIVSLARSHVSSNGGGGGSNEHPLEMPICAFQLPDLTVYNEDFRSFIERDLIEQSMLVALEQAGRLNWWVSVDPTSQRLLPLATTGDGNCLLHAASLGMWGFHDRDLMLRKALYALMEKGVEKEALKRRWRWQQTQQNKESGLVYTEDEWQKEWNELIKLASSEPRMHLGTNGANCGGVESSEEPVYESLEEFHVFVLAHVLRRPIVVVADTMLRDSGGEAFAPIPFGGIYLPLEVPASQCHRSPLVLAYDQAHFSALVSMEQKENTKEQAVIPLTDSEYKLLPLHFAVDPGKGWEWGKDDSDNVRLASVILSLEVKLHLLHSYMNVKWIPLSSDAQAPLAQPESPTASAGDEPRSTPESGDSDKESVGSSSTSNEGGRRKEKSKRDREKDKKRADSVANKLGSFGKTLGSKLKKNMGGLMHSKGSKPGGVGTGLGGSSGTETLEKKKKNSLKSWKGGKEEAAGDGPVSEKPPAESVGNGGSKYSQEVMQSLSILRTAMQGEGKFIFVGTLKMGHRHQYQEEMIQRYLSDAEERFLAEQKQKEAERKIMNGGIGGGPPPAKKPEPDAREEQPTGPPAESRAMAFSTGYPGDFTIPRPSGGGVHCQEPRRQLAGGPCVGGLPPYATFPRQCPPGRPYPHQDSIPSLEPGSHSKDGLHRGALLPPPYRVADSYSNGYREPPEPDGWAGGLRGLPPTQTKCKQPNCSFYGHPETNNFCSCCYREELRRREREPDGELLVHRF
Method in brief: as §1

[3] = biological target: PRPF8 (UniProt Q6P2Q9)
Method in brief: as §1

[4] = biological target: T3, PSMD7 (UniProt P51665)
T3 sequence (whole entry): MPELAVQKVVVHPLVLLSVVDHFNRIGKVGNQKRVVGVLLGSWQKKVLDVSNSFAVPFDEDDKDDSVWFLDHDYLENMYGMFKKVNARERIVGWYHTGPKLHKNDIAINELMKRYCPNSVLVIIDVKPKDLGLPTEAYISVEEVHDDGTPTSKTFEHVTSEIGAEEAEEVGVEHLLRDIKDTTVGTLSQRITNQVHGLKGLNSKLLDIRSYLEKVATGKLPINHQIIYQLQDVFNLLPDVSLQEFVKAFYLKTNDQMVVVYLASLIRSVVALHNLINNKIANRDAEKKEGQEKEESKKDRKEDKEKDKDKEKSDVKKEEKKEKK
Method in brief: as §1

[5] = biological target: UCHL1 (UniProt P09936)
UCHL1, sequence (P09936 whole entry, looked up): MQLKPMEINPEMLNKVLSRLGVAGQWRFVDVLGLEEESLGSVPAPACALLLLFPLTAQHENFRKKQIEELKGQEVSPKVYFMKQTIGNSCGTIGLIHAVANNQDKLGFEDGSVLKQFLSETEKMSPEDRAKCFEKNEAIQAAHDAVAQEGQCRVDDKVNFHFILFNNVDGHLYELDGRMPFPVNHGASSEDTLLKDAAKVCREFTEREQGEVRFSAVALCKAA
Method in brief: as §1

[6] = biological target: T4, UCHL3 (UniProt P15374)
T4 sequence (whole entry): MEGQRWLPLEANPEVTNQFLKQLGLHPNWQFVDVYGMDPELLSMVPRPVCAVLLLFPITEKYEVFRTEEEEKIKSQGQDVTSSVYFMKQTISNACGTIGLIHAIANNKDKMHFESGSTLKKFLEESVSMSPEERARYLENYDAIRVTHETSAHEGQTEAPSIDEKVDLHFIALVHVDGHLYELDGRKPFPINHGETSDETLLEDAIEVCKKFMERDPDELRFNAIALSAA
Method in brief: as §1

[7] = biological target: T5, UCHL5 (UniProt Q9Y5K5)
T5 sequence (whole entry): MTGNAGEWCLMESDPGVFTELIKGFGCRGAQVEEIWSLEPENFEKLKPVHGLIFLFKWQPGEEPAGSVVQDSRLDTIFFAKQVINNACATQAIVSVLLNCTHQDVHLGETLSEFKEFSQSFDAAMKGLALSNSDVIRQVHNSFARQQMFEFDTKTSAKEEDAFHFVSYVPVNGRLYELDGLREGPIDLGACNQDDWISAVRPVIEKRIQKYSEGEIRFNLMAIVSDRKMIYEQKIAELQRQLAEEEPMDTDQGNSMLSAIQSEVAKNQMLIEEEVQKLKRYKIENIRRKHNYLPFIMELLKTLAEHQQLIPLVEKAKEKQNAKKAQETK
Method in brief: as §1

[8] = biological target: USP10 (UniProt Q14694)
USP10, sequence (Q14694 whole entry): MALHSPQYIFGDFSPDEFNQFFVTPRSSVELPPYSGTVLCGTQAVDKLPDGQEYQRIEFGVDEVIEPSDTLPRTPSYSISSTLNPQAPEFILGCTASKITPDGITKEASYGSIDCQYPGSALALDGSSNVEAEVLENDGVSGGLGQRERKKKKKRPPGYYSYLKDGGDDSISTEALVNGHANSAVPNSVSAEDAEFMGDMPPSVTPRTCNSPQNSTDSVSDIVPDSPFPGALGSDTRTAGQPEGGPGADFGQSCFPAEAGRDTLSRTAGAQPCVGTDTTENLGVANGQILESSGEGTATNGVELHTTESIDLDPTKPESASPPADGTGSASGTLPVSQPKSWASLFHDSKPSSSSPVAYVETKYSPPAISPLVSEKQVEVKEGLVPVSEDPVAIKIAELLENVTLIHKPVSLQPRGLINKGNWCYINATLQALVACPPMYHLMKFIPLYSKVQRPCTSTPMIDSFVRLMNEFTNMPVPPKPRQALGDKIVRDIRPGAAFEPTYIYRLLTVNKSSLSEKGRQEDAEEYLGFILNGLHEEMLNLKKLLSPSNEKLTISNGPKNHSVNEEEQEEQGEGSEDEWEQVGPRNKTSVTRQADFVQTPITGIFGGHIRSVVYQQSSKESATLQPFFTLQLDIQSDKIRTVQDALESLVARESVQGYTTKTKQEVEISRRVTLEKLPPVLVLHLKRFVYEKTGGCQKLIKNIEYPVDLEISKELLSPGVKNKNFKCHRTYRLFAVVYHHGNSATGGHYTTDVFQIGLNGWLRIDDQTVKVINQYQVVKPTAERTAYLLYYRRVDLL
Method in brief: as §1

[9] = biological target: T6, USP15 (UniProt Q9Y4E8)
T6 sequence (whole entry): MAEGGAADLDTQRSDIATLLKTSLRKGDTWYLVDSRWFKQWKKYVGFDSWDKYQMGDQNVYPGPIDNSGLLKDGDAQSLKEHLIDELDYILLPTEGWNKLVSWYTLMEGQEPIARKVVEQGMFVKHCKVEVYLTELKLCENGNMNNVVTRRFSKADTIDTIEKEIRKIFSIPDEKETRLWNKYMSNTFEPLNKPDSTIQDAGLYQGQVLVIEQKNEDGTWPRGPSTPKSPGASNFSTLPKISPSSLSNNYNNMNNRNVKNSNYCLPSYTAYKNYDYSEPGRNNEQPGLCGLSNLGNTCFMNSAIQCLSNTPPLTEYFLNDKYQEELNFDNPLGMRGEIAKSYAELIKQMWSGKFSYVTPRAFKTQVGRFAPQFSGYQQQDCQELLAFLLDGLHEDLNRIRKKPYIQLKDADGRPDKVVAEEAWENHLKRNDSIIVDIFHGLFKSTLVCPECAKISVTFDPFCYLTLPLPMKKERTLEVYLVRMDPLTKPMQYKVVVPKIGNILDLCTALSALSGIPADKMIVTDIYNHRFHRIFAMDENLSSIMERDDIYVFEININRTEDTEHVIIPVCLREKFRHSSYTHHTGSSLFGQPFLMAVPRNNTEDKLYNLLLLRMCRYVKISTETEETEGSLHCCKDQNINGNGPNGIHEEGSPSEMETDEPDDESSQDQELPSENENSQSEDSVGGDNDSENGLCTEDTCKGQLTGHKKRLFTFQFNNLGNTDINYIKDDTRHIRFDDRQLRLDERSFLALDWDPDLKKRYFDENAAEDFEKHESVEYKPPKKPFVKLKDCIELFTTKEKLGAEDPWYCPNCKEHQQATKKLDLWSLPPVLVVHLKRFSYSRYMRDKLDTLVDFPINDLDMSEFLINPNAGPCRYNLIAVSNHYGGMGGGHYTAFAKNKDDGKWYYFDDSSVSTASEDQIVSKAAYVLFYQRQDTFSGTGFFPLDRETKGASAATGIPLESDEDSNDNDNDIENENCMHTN
Method in brief: as §1

[10] = biological target: USP16 (UniProt Q9Y5T5)
USP16, sequence (Q9Y5T5 whole entry, looked up): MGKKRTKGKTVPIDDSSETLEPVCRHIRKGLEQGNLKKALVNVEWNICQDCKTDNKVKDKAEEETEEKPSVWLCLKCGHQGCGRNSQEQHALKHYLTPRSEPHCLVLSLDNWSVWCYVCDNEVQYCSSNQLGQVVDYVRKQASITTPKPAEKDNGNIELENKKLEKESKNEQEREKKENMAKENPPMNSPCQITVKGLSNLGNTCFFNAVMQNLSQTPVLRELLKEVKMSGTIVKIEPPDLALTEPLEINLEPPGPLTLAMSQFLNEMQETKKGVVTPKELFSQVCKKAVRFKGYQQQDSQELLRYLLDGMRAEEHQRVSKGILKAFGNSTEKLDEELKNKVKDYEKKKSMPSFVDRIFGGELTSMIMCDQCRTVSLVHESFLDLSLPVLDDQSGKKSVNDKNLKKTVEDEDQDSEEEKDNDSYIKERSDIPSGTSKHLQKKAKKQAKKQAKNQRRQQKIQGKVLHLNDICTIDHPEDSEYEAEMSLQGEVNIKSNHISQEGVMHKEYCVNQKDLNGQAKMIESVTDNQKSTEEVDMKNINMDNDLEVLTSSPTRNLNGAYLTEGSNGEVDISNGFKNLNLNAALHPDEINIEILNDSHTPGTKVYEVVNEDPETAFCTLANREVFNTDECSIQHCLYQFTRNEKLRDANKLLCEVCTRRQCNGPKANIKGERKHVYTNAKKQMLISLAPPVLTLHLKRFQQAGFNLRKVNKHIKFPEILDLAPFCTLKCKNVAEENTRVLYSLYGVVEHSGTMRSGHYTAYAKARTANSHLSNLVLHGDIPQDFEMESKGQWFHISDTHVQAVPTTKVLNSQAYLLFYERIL
Method in brief: as §1

Cc1ccc(N2CCC(NC(=O)CCl)C2=O)cc1 (stereo not given)
log2 ratio of Biotin-Ahx-Ub-VS probe labelling [1]: 0.0252
log2 ratio of Biotin-Ahx-Ub-VS probe labelling [2]: -0.741
log2 ratio of Biotin-Ahx-Ub-VS probe labelling [3]: -0.0776
log2 ratio of Biotin-Ahx-Ub-VS probe labelling [4]: 0.0257
log2 ratio of Biotin-Ahx-Ub-VS probe labelling [5]: -1.67 (active)
log2 ratio of Biotin-Ahx-Ub-VS probe labelling [6]: 0.299
log2 ratio of Biotin-Ahx-Ub-VS probe labelling [7]: -0.0673
log2 ratio of Biotin-Ahx-Ub-VS probe labelling [8]: -0.174
log2 ratio of Biotin-Ahx-Ub-VS probe labelling [9]: 0.106
log2 ratio of Biotin-Ahx-Ub-VS probe labelling [10]: -0.702
